Screens as filed in PubChem.
PINK1 expr mod: A Quantitative High throughput Screen to Identify Chemical Modulators of PINK1 Expression; PINK1 immunofluorescence, high-content cytometry, 24 h; 410,000 compounds, 0.2% hits; AID 624263, 2012; Potency, µM (top dose mostly 76.6 µM), inactives show at the highest dose activation (PINK1 increase), actives largely listed as activators; active = well fitted activation curve with a large enough effect; inconclusive = small, poorly fitted or top-dose-only effect; cell line not stated here; note: % of control where 0% means no effect; nearly all actives have a fitted effect of over 65% in size
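Stable cell line treated 24 h with compounds at 5 concentrations (CCCP controls), then fixed and immunostained for PINK1 plus nuclear and cell stains; PINK1 immunofluorescence quantified by laser-scanning microplate cytometry.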
KB-V1 MDR tox: qHTS assay for MDR1-selective chemotherapeutics: Primary screen using the drug-selected MDR subline cells KB-V1; KB-V1 MDR cells viability, CellTiter-Glo, 72 h; Potency, µM (titrated, usually from 46.1 µM), usual class: cytotoxic; 400,000 compounds, 3.4% hits; note: % is set by controls: 0 for no effect and ±100 for the full control effect; nearly all actives have a fitted effect of over 60% in size
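KB-V1, DMEM (no phenol red) + 10% FBS; cpd pin-transferred, titration series; 72 h, 37 degrees C; CellTiter-Glo, luminescence. Data normalized, curve-fit.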
KB-3-1 tox: qHTS assay for MDR1-selective chemotherapeutics: Primary screen using the parental adenocarcinoma cell KB-3-1. KB-3-1 viability, CellTiter-Glo ATP luminescence, 72 h. Potency, µM (titrated, usually from 46.1 µM), hits mostly cytotoxic. 400,000 compounds, 1.4% hits. AID 1347075, 2019; note: % is set by controls: 0 for no effect and ±100 for the full control effect; nearly all actives have a fitted effect of over 60% in size
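Multi-concentration cytotoxicity screen in KB-3-1 cells grown in DMEM lacking phenol red with 10% FBS. After 72 h at 37 °C with compound, ATP-dependent luminescence was recorded.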
MCF10A rerep: A quantitative high throughput screen for small molecules that induce DNA re-replication in MCF 10a normal breast cells; MCF 10A DNA re-replication, Hoechst nuclear intensity, 48 h; AID 624296, 2012; 350,000 compounds, 2.9% hits; Potency, µM (titrated, usually from 46.1 µM), for inactives: at the highest dose activity, positive = re-replication, usual class: activators; note: % of control where 0% means no effect; nearly all actives have a fitted effect of over 50% in size
SW480 rerep: A quantitative high throughput screen for small molecules that induce DNA re-replication in SW480 colon adenocarcinoma cells. SW480 DNA re-replication, Hoechst DNA content imaging, 48 h. 340,000 compounds, 1.8% hits. AID 624297, 2012. Potency, µM (top dose mostly 46.1 µM), for inactives: top-dose re-replication activation, actives largely listed as activators; note: % of control where 0% means no effect; nearly all actives have a fitted effect of over 55% in size
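Treated cells incubate 48 hr (37 C, 5% CO2), are stained 40 min with Hoechst, and nuclear fluorescence is enumerated; a rise in nuclei with high DNA signal marks re-replication.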
* hit, by the source's call; [ ] = remark or other dose. Rows were chosen to be rich in hits. Some 6.7% of all compounds tested hit in one or more screens of this group. Unless noted, calls come from the whole dose curve; as a rule, active = well fitted curve in the direction sought with a large enough effect; inconclusive = small, poorly fitted or top-dose-only effect, or another doubt; inactive = no such curve, though single readings can be large; an effect the other way counts as inactive or inconclusive. Potency is the fitted concentration of half-maximal effect.

For COc1ccccc1NC(=O)COc1ccccc1 the results were PINK1 expr mod -2%[38.3 µM], KB-V1 MDR tox inactive, KB-3-1 tox inactive, MCF10A rerep inconclusive and SW480 rerep inconclusive.
Screening CCSc1ccccc1C(=O)N1CCN(Cc2ccc3c(c2)OCO3)CC1 returned PINK1 expr mod -3%[38.3 µM], KB-V1 MDR tox 18µM*, KB-3-1 tox inactive, MCF10A rerep 2% and SW480 rerep 1%.
For CCc1nc2c(OCc3ccc(F)c(F)c3)cccn2c1N(C)C(=O)C1CC1 the results were PINK1 expr mod 3%, KB-V1 MDR tox inactive and KB-3-1 tox inactive.
For Cc1cc(Nc2ccc(F)cc2)n2c(nc3ccccc32)c1C#N the results were PINK1 expr mod 4%, KB-V1 MDR tox inactive and KB-3-1 tox inactive.
For COc1ccc(CCC(=O)Nc2ncc(C)s2)cc1OC the results were PINK1 expr mod 2%, KB-V1 MDR tox inactive, KB-3-1 tox inconclusive, MCF10A rerep 12% and SW480 rerep inconclusive.
Cc1cc2oc(=O)cc(C)c2cc1NC(=O)CCl was read as PINK1 expr mod -1%, KB-V1 MDR tox inactive, KB-3-1 tox inconclusive, MCF10A rerep 29% and SW480 rerep inconclusive.
`O=C(NCc1ccc(Cl)cc1Cl)C1CCN(S(=O)(=O)c2ccc3c(c2)OCCCO3)CC1` gave PINK1 expr mod 2%, KB-V1 MDR tox 3.3µM*, KB-3-1 tox inconclusive, MCF10A rerep -3% and SW480 rerep -255%.
For Cc1sc2nc3c4ccccc4c(NCc4ccco4)nn3c(=O)c2c1C the results were PINK1 expr mod 3%, KB-V1 MDR tox inactive, KB-3-1 tox inactive, MCF10A rerep 2.6µM* and SW480 rerep 4.6µM*.
Screening Cc1nc2c(-c3ccc(F)cc3)c(C)nn2c(C)c1CCC(=O)NCc1ccc(Cl)cc1 returned PINK1 expr mod 2%, KB-V1 MDR tox inactive and KB-3-1 tox inactive.
Cc1ccc(Cn2nnc3c(=O)n(CC(=O)NCc4ccco4)cnc32)cc1 was read as PINK1 expr mod 5%, KB-V1 MDR tox inconclusive, KB-3-1 tox 23µM*, MCF10A rerep inconclusive and SW480 rerep inconclusive.
`COc1cccc(C(NC(C)=O)c2nc(-c3cccnc3)cs2)c1` (configuration not stated) gave PINK1 expr mod 1%, KB-V1 MDR tox inactive and KB-3-1 tox inactive.
For CCC(=O)c1ccc2c(c1)N(CCCN1CCN(CCO)CC1)c1ccccc1S2 the results were MCF10A rerep 33µM* and SW480 rerep inconclusive.
Cc1cccc(C2=NN(c3ccc(Br)cc3)[C@@H](C(=O)N3CCOC3=O)[C@@H]2c2ccc(F)cc2)c1 was read as PINK1 expr mod 1%, KB-V1 MDR tox inactive, KB-3-1 tox inactive, MCF10A rerep inconclusive and SW480 rerep 9.2µM*.
For CO[C@H]1[C@@H](OC(N)=O)[C@H](O)[C@@H](Oc2ccc3c(O)c(NC(=O)c4ccc(O)c(CC=C(C)C)c4)c(=O)oc3c2C)OC1(C)C the results were MCF10A rerep -1%[20.6 µM] and SW480 rerep 0%[20.6 µM].
Screening COc1cc(-c2nnc3sc(C4CCCCC4)nn23)cc(OC)c1OC returned PINK1 expr mod 0%, KB-V1 MDR tox 18µM*, KB-3-1 tox inconclusive, MCF10A rerep 21µM* and SW480 rerep -7%.
For CN1C(=O)/C(=C/c2cccc([N+](=O)[O-])c2)C(=O)N1c1ccccc1 the results were PINK1 expr mod 1%, KB-V1 MDR tox inactive, KB-3-1 tox inconclusive, MCF10A rerep inconclusive and SW480 rerep inconclusive.
`Brc1ccc(-c2ccc(/C=N/Nc3nc4ccccc4[nH]3)o2)cc1` gave PINK1 expr mod inconclusive, KB-V1 MDR tox inactive, KB-3-1 tox inactive, MCF10A rerep 12µM* and SW480 rerep 5.8µM*.
CN1CCN(C(CNC(=O)C(=O)Nc2ccc(Cl)cc2)c2cccnc2)CC1 (configuration not stated) was read as PINK1 expr mod -1%, KB-V1 MDR tox inactive and KB-3-1 tox inactive.
`CCOC(=O)c1ccc2c(c1)nc(SC/C(O)=C(\C#N)c1nc3ccccc3[nH]1)n2CC` gave PINK1 expr mod 40µM*, KB-V1 MDR tox inactive, KB-3-1 tox inactive, MCF10A rerep inconclusive and SW480 rerep 0%.
Screening OCC[C@@H]1C[C@H](O)[C@@H](O)[C@]2(OCc3cc(C(F)(F)F)ccc32)O1 returned PINK1 expr mod 1%, KB-V1 MDR tox inconclusive and KB-3-1 tox inactive.
For O=C(Nc1ccc(Br)cn1)c1cnn2c1NC(=C1CC1)C=C2C(F)F the results were PINK1 expr mod 1%, KB-V1 MDR tox inactive and KB-3-1 tox inconclusive.
Screening Cc1ccnc(NC(=O)CSc2ccc3c(c2)OCCO3)c1 returned PINK1 expr mod -1%, KB-V1 MDR tox 18µM*, KB-3-1 tox inactive, MCF10A rerep 3% and SW480 rerep -5%.
Cc1ccc(C(=O)Nc2ccc(C)c(S(=O)(=O)Nc3ccccc3Cl)c2)s1 was read as PINK1 expr mod -2%, KB-V1 MDR tox inconclusive, KB-3-1 tox 23µM*, MCF10A rerep inconclusive and SW480 rerep 16%.
Screening COc1cc(C2NC(=O)NC(C)=C2C(=O)OCc2ccc(C)cc2)cc(OC)c1O (configuration not stated) returned KB-V1 MDR tox inactive, KB-3-1 tox inactive, MCF10A rerep 7.3µM* and SW480 rerep 16%.
`CC(C)C[C@H]1CNC(=O)C(=O)N1C[C@@H]1CCCN1C[C@H](Cc1ccccc1)N1C[C@H](Cc2ccccc2)N(CC2CCCCC2)C(=O)C1=O` gave PINK1 expr mod 0%, KB-V1 MDR tox inactive and KB-3-1 tox inactive.
For CC(C)OCCCN(C)C1CCN(S(=O)(=O)c2ccc(-c3cc(C(F)(F)F)no3)s2)CC1 the results were PINK1 expr mod 0%, KB-V1 MDR tox 9.2µM*, KB-3-1 tox 16µM*, MCF10A rerep 15% and SW480 rerep 15µM*.
`Cc1ccc2nc(/C(C#N)=C\c3ccc(N4CCOCC4)o3)[nH]c2c1` gave PINK1 expr mod 11µM*, KB-V1 MDR tox inconclusive, KB-3-1 tox inactive, MCF10A rerep -4% and SW480 rerep 15%.
Screening CCCn1c(C(O)c2ccc(C)cc2)nc2ccccc21 (configuration not stated) returned PINK1 expr mod 1%, KB-V1 MDR tox inactive, KB-3-1 tox inactive, MCF10A rerep inconclusive and SW480 rerep -2%.
Screening Cc1cc(N/N=C/c2ccc(F)cc2)nc(NCc2ccccc2)n1 returned PINK1 expr mod 4%, KB-V1 MDR tox inconclusive, KB-3-1 tox inconclusive, MCF10A rerep inconclusive and SW480 rerep -1%.
